Calls of active or inactive are those of the source. How the source made its calls: active means hit-call score of the fitted dose curve at least 0.9, where 1 is the maximum; inactive means score below 0.9.

The target of this assay is Retinoic acid receptor alpha (Homo sapiens) (UniProt P10276). The assay can be described thus: ATG_DR5_RAR_CIS: Attagene CIS-FACTORIAL HepG2 Assay for human Retinoic Acid Receptor Alpha (RARE), DR5 submotif (AID 2282934).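 On AC50: reporter responds to endogenous RAR alpha beta and gamma in HepG2 not RARA alone.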 The settings on record: HepG2 Attagene cis-factorial RARE DR5 reporter, mRNA; actives raise or lower the signal. A digest of the protocol: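 Read-out: DR5-driven reporter transcript measured by RT-PCR, 6-FAM primer extension, HpaI digest and capillary electrophoresis. Human HepG2 liver cells carry transiently transfected cis-element reporter constructs; dosing lasts 24 h. Gain or loss of signal fitted against DMSO baseline.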
Retinoic acid receptor alpha (Homo sapiens), sequence (P10276 whole entry, looked up): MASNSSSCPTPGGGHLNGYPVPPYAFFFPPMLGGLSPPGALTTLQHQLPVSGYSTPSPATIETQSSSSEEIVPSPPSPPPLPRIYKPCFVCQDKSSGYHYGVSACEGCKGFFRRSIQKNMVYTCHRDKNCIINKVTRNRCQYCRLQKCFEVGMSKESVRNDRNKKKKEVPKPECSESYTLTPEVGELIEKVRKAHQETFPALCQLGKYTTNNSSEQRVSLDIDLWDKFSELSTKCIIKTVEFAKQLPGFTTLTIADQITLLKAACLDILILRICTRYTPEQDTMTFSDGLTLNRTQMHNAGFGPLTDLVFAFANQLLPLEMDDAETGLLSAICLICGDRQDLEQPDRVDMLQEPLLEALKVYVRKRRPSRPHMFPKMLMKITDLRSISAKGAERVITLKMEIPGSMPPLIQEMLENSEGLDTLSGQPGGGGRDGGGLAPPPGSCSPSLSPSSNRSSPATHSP
On to `CC(Cl)COP(=O)(OCC(C)Cl)OCC(C)Cl` (stereo unspecified), for which the call was inactive.

As for `CCCCCCC=O`, the compound was called inactive.

Take `CCCCCCOc1ccc(N)cc1`: the result was inactive.

Regarding `CCCCCCCCCCCCCC(=O)OC(C)C`, the compound was classed as inactive.

As to `CCCCCCCOC(=O)c1ccc(O)cc1`, the AC50 is 53.1 µM (active).

With `Cc1ccccc1CCO`, the compound was called inactive.

Take `CCC(C)N` (stereo unspecified): the outcome was inactive.

Turning to `COC(OC)(C(=O)c1ccccc1)c1ccccc1`, the call was inactive.

For `[Cl][Eu]([Cl])[Cl]`, the result was inactive.

Regarding `Nc1ncnc2nc[nH]c12`, the outcome was inactive.

Regarding `COc1ccc(C(=O)/C(Br)=C\C(=O)O)cc1`, the compound was classed as inactive.

Regarding `CCN1CN(CC)CN(CC)C1`, the result was inactive.

For the compound `CCOC(=O)c1ccc(C)cc1`, the compound was called inactive.

For the compound `Cc1ccc2c(c1)CCCN2`, the outcome was inactive.

`COc1cc(C)ccc1O`: the result was inactive.

Consider `C=CC(=O)OCCCCCCOC(=O)C=C`, for which the compound was classed as inactive.

As for `c1ccc2sc(SSN3CCOCC3)nc2c1`, the AC50 is 170 µM (active).

In the case of `CCCCOCCOCCOC(C)=O`, the result was inactive.

`CC(=O)OCCc1ccccc1`: the result was inactive.

Consider `CC(C)CC(=O)OCc1ccccc1`, for which the compound was classed as inactive.

For `CC(=O)OC/C=C(/C)CCC=C(C)C`, the compound was classed as inactive.

For the compound `CCCCCC1=CCCC1=O`, the call was inactive.

As to `CCC(C)(O)CCCC(C)C` (stereo unspecified), the call was inactive.

`COc1ccc(C(=O)c2ccccc2)c(O)c1`: the outcome was inactive.

As to `CC(C)(CO)COC(=O)C(C)(C)CO`, the result was inactive.

Turning to `Cc1c[nH]c(=O)[nH]c1=O`, the compound was called inactive.

As to `CCOB(OCC)OCC`, the result was inactive.

Take `CC(=O)CCC1=C(C)CCCC1(C)C`: the call was inactive.

With `CCCCCCCCCCCC(C)=O`, the AC50 is 69.4 µM (active).

For `CCOC(=O)C1=NOC(c2ccccc2)(c2ccccc2)C1`, the compound was classed as inactive.

In the case of `Cc1c(O)cccc1O`, the result was inactive.

The term AC50 denotes the concentration at which the activity in the assay is half-maximal.

These data come from PubChem BioAssay (EPA / NIEHS).
